According to the supplement of paper PMC3334620:
The full ranking holds about 33,000 sequences; the median of “E-score (-0.5 to 0.5)” is about -0.016, and the highest 2% start at about 0.31. Many of the other results were omitted from the sample, so the highest values are more common in it than they were.

molecular target: Cst6 (UniProt P40535); assay: PBM E-score (8-mer binding enrichment) (E-score (-0.5 to 0.5)); higher = stronger / more preferred TF binding; details: protein concentration: 200 nM; construct: GST-DNA-binding domain
Outline: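 Full-length yeast transcription factors or their DNA-binding domains, GST-tagged and expressed with PURExpress, were applied at about 100-200 nM to universal all-10-mer Agilent arrays. These arrays had been made double-stranded by primer extension on fresh or once-stripped slides. Detection used fluorescent anti-GST, normalisation used masliner, and E-scores for ungapped eight-base words pooled with reverse complements came from the Universal PBM Analysis Suite.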

Chain of UniProt P40535 (P40535 whole entry, the tested form may be a part): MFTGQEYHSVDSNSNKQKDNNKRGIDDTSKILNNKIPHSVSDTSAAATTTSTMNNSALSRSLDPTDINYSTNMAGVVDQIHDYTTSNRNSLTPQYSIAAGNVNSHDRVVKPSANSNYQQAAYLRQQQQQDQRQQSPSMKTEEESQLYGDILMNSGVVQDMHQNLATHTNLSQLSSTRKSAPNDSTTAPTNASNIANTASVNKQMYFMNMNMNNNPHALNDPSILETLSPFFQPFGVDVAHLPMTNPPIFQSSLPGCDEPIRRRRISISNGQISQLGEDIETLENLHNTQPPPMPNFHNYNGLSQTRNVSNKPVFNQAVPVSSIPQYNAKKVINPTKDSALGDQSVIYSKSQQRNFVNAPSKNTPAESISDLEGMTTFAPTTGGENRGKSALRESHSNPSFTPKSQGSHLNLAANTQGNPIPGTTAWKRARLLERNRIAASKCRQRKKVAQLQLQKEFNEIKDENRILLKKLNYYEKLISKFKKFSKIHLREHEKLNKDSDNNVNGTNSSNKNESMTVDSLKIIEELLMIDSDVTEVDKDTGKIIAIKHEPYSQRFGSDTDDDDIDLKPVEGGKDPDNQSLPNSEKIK

Going from GTCACTCA to ATCACTTA, the “PBM E-score” value falls from 0.315 to 0.194.

First: GTCACTGA
Second: CTCACTCA
The “PBM E-score” value of the first is higher: 0.281 for the first, 0.0247 for the second.

First: GTCACTTA
Second: ATCACTCA
The “PBM E-score” value of the first is higher: 0.331 for the first, 0.138 for the second.

Compared with CCAGTGTC, GCGCCTAC is higher in “PBM E-score” value: -0.108 for the first, 0.136 for the second.

Going from CGGCAACG to TCGAAGCA, the “PBM E-score” value falls from 0.0207 to -0.0376.

First: GGCCGCTA
Second: CACGCGGC
The “PBM E-score” value of the first is lower: -0.232 for the first, 0.279 for the second.

Going from AACGCGGC to GCCGCGGC, the “PBM E-score” value rises from 0.261 to 0.31.

Compared with GACGCGGC, CCCGCGGC is lower in “PBM E-score” value: 0.318 for the first, 0.109 for the second.

Going from GCCGCGGA to AGTGAACC, the “PBM E-score” value falls from 0.0146 to -0.0808.

First: CCCGTCAG
Second: GACGTCCA
The “PBM E-score” value of the first is lower: -0.282 for the first, 0.276 for the second.

Compared with CACGTCTG, AACGTCAA is higher in “PBM E-score” value: 0.0582 for the first, 0.401 for the second.

Going from AACGTCTG to AACGTCAG, the “PBM E-score” value rises from 0.0755 to 0.371.

Compared with AACGTCCA, AACGTCGG is lower in “PBM E-score” value: 0.0436 for the first, -0.174 for the second.

First: GACGTCGA
Second: GACGTCAA
The “PBM E-score” value of the first is lower: 0.292 for the first, 0.479 for the second.

First: AACGTCGA
Second: CACGTCAG
The “PBM E-score” value of the first is lower: 0.133 for the first, 0.449 for the second.

Going from CAAACTCA to GGCACCAC, the “PBM E-score” value falls from 0.0635 to -0.1.

Going from AAGCGATG to CCAGTTCG, the “PBM E-score” value rises from -0.134 to -0.0928.

First: CAAACGCG
Second: ATGGCCCA
The “PBM E-score” value of the first is higher: 0.0743 for the first, -0.0308 for the second.

Compared with AACTTCCA, AGACCTAC is lower in “PBM E-score” value: -0.178 for the first, -0.227 for the second.

Going from ATCCCAGG to CCGATCTC, the “PBM E-score” value rises from -0.234 to -0.145.

Going from TACGTCAA to TACGTCTA, the “PBM E-score” value falls from 0.484 to 0.188.

Going from CACGTCTC to TGCGTCCA, the “PBM E-score” value rises from -0.097 to -0.0683.

Going from TACGTCCA to GGCGTCAA, the “PBM E-score” value rises from 0.0953 to 0.263.

Compared with CACGTCAC, AACGTCAC is lower in “PBM E-score” value: 0.489 for the first, 0.488 for the second.

Going from CACGTCCC to TGCGTCAA, the “PBM E-score” value rises from -0.216 to 0.318.

Compared with AACGTCTC, AACGTCCC is lower in “PBM E-score” value: -0.0757 for the first, -0.173 for the second.

Compared with CATACTCC, CAGCCAAC is lower in “PBM E-score” value: 0.0426 for the first, -0.13 for the second.

Going from CGAATTAG to CGTTTAAG, the “PBM E-score” value falls from 0.0675 to 0.0111.

Going from AGGTCTAC to AAACTAGT, the “PBM E-score” value rises from -0.216 to 0.062.

Going from CCCTGAGA to GAAATCCC, the “PBM E-score” value rises from -0.247 to -0.101.

Going from CGTTCTTA to AAGCCATG, the “PBM E-score” value falls from 0.0793 to -0.124.

First: CAACAGCC
Second: ACAAGAAA
The “PBM E-score” value of the first is lower: 0.153 for the first, 0.237 for the second.

Compared with GACGTCGC, GACGTCCC is lower in “PBM E-score” value: 0.236 for the first, 0.016 for the second.

Compared with AACGTCGT, AACGTCCT is lower in “PBM E-score” value: 0.0196 for the first, -0.0138 for the second.

Compared with TCTGTCAA, TATGTCAA is higher in “PBM E-score” value: 0.111 for the first, 0.378 for the second.

Going from GACGTCAC to CACGTCTA, the “PBM E-score” value falls from 0.495 to -0.0114.

Compared with CACGTCAA, AACGTCAT is higher in “PBM E-score” value: 0.366 for the first, 0.489 for the second.

First: CCCGTCAA
Second: AATGTCAA
The “PBM E-score” value of the first is lower: -0.228 for the first, 0.102 for the second.

Compared with ATAAGCTC, CGCCCACC is lower in “PBM E-score” value: -0.0286 for the first, -0.0447 for the second.

Compared with CGGTCCGC, ACAAAGAA is higher in “PBM E-score” value: -0.198 for the first, 0.247 for the second.

First: GACTGCTC
Second: ACACTTAA
The “PBM E-score” value of the first is lower: -0.26 for the first, 0.105 for the second.

Going from GGGGCTTA to CAGATAAA, the “PBM E-score” value rises from -0.346 to 0.051.

First: CTATCGGA
Second: AGTGTGCC
The “PBM E-score” value of the first is lower: -0.0998 for the first, -0.088 for the second.

First: AAAAATTC
Second: ATGAAATC
The “PBM E-score” value of the first is lower: 0.186 for the first, 0.314 for the second.

Compared with CTGAAATC, ATGAAATA is higher in “PBM E-score” value: 0.0366 for the first, 0.283 for the second.

Compared with ATAGCTAT, CTTCGAAG is lower in “PBM E-score” value: -0.0877 for the first, -0.21 for the second.

Going from AAGCTATG to ACTAAGAG, the “PBM E-score” value falls from -0.0495 to -0.0881.

Going from CAGAACGG to AAACATCA, the “PBM E-score” value rises from -0.0224 to 0.268.

Going from GGACATCA to CGACATCC, the “PBM E-score” value falls from 0.188 to -0.0566.

Compared with CGACATCG, AGACATCA is higher in “PBM E-score” value: -0.122 for the first, 0.0931 for the second.

First: TAACATCA
Second: TGACATCA
The “PBM E-score” value of the first is lower: 0.399 for the first, 0.496 for the second.

First: CAACATCA
Second: CGACATCA
The “PBM E-score” value of the first is lower: 0.305 for the first, 0.411 for the second.

Compared with ACGCTGGC, AAAGGCAC is higher in “PBM E-score” value: -0.207 for the first, 0.189 for the second.

Compared with CAGACCCC, ATCAATGA is higher in “PBM E-score” value: -0.316 for the first, 0.35 for the second.

Going from GTCAATGA to CTCAATGA, the “PBM E-score” value falls from 0.235 to 0.14.

Going from CCGTACCG to CAGGGTGG, the “PBM E-score” value falls from -0.0599 to -0.23.

First: CCCAAGAC
Second: GGGACATA
The “PBM E-score” value of the first is higher: -0.0855 for the first, -0.0929 for the second.

First: GAGACATA
Second: ATGACAGA
The “PBM E-score” value of the first is lower: -0.00422 for the first, 0.243 for the second.

Compared with ATGACATG, CTGACATA is lower in “PBM E-score” value: 0.351 for the first, 0.324 for the second.

Compared with CGGACATA, AAGACATA is higher in “PBM E-score” value: 0.0467 for the first, 0.0804 for the second.

Going from GTGACATA to ATGACAGG, the “PBM E-score” value falls from 0.471 to 0.0675.

First: ATGACATA
Second: ATGACAAG
The “PBM E-score” value of the first is higher: 0.45 for the first, 0.134 for the second.

First: CAGACATA
Second: CATCTATA
The “PBM E-score” value of the first is lower: 0.131 for the first, 0.162 for the second.

First: ACGCGAGG
Second: CATGCCCC
The “PBM E-score” value of the first is higher: 0.0628 for the first, -0.109 for the second.

First: CATGAGAG
Second: CACGTGCG
The “PBM E-score” value of the first is higher: 0.0742 for the first, -0.038 for the second.

First: CTAGTTCC
Second: ATCGGCTA
The “PBM E-score” value of the first is higher: 0.0382 for the first, -0.138 for the second.

First: CGGGCGTC
Second: AAGCCCGG
The “PBM E-score” value of the first is higher: -0.0942 for the first, -0.209 for the second.

First: AGAACGGG
Second: CAATAAGA
The “PBM E-score” value of the first is lower: -0.0993 for the first, 0.181 for the second.

First: ACTGGTTA
Second: AGGGACGA
The “PBM E-score” value of the first is lower: 0.0197 for the first, 0.0201 for the second.

Compared with TGAGCTCA, CGAGCTCA is lower in “PBM E-score” value: 0.374 for the first, -0.0803 for the second.

Going from AGAGCTCA to GAACCGCC, the “PBM E-score” value rises from -0.192 to -0.092.

Going from GAGCTAAA to TACGTAGA, the “PBM E-score” value rises from -0.0615 to 0.224.

First: CACGTATG
Second: CACGTACA
The “PBM E-score” value of the first is higher: 0.204 for the first, -0.0529 for the second.

Compared with AACGTATA, CACGTATA is lower in “PBM E-score” value: 0.215 for the first, 0.167 for the second.

Compared with TACGTACA, TACGTATA is lower in “PBM E-score” value: 0.336 for the first, 0.328 for the second.

Going from ACCGTATA to AACGTACA, the “PBM E-score” value rises from -0.0183 to 0.0856.

Going from GCCGTATA to CCCGTATA, the “PBM E-score” value falls from 0.367 to -0.0644.

Going from GACGTATA to ATGTTCGA, the “PBM E-score” value falls from 0.322 to 0.0764.

Going from CAATTGTC to AGGATACC, the “PBM E-score” value falls from 0.0392 to -0.251.

Going from GCAGTAAC to CATTCTGC, the “PBM E-score” value rises from -0.065 to 0.0305.

First: CTTCGATA
Second: ATTCCAAA
The “PBM E-score” value of the first is higher: 0.178 for the first, 0.118 for the second.

First: CGCATCCC
Second: ACGTAGCC
The “PBM E-score” value of the first is lower: -0.216 for the first, -0.0377 for the second.

First: GATGACAC
Second: GATGACGC
The “PBM E-score” value of the first is lower: 0.286 for the first, 0.473 for the second.

Compared with AATGACAA, CATGACAA is lower in “PBM E-score” value: 0.267 for the first, 0.14 for the second.

Compared with GATGACTA, GATGACCA is lower in “PBM E-score” value: 0.171 for the first, 0.101 for the second.

Going from GATGACAA to GATGACGA, the “PBM E-score” value rises from 0.333 to 0.463.

Compared with AATGACAT, GACGACGC is lower in “PBM E-score” value: 0.422 for the first, 0.074 for the second.

First: GATGACCC
Second: AATGACAG
The “PBM E-score” value of the first is lower: -0.0821 for the first, 0.167 for the second.
